Inconclusive results are not listed. A number with no mark means an inactive call. The source made the active and inactive calls. The call rests on the fitted dose curve; in most records, active means well fitted cell-killing curve with a large enough effect; inconclusive means small, poorly fitted or top-dose-only effect; inactive means flat fitted curve, though single readings scatter.
Further: nearly all actives have a fitted effect of over 35% in size.
Potency means the concentration at half of the fitted maximal effect.

A short description of one test: Quantitative highthroughput screen to assess conditional lethalithy of P12 Ichikawa cells grown in RPMI1640 with dialyzed fetal bovine serum (RPMI+ds) (AID 1963880).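 On viability: 100% = DMSO wells and 0% = empty wells on each plate.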 To be noted: ATP luminescence, 48 h; Potency: P12-Ichikawa viability; series mostly up to 45.8 µM; viability: at the top concentration. The gist of the method: (§1)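 Each medium arm—HPLM with 10% dialyzed FBS, or RPMI1640 with 5 mM glucose and 10% untreated or dialyzed FBS—was screened against an 11-point, 3-fold compound titration for 48 h at 37 °C, with CellTiter-Glo luminescence as endpoint.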
In general, viability refers to a read-out of living cells in per cent, often relative to untreated cells. With `Cc1cn([C@H]2C=C[C@@H](CO)O2)c(=O)[nH]c1=O`, the “viability” value was 84.3% [at 92.2 µM]. The same measure, in the same setting: for `CC1(C)[C@H](C(=O)O)N2C(=O)C[C@H]2S1(=O)=O` the value was 111%. Turning to `CCCCOc1ccc(C(=O)Nc2ccc(F)cc2F)cc1`, the “viability” value is 101%. Same read-out and setting: for `CN(c1nccc(=O)[nH]1)C1CCN(c2nc3ccccc3n2Cc2ccc(F)cc2)CC1` the value was 95.3%. For `Nc1nc(Cl)nc2c1ncn2[C@H]1C[C@H](O)[C@@H](CO)O1`, the Potency was 235 nM (active). Take `CC[C@H](C)C(=O)O[C@H]1C[C@H](O)C=C2C=C[C@H](C)[C@H](CC[C@@H](O)C[C@@H](O)CC(=O)O)[C@H]21`: the “viability” value is 94.7%.

As for `C[C@@H](CN1CC(=O)NC(=O)C1)N1CC(=O)NC(=O)C1`, the Potency is 590 nM (active). As to `CCn1cc(C(=O)O)c(=O)c2cc(F)c(N3CCNC(C)C3)c(F)c21` (stereo unspecified), the “viability” value was 100%.

Take `OC(CN1CCC(Cc2ccc(F)cc2)CC1)c1ccc(Cl)cc1` (stereo unspecified): the “viability” value is 105%. With `Cc1nnc(C(=O)NC(C)(C)c2nc(C(=O)NCc3ccc(F)cc3)c(O)c(=O)n2C)o1`, the “viability” value was 104%. Turning to `Clc1cccc(Cl)c1NC1=NCCN1`, the “viability” value is 106%. Take `COc1ccccc1OCC(O)CN1CCN(CC(=O)Nc2c(C)cccc2C)CC1` (stereo unspecified): the “viability” value is 103%.

With `CCC1(C)CC(=O)NC1=O` (stereo unspecified), the “viability” value is 99.3%.

Another test is described as follows: Quantitative highthroughput screen to assess conditional lethalithy of P12 Ichikawa cells grown in RPMI1640 with untreated serum (RPMI+s) (AID 1963881).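 On viability: 100% = DMSO wells and 0% = empty wells without cells.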 The conditions noted are these: ATP luminescence, 48 h; Potency: viability; series mostly up to 45.8 µM; viability: at the top concentration. A digest of the protocol: as §1
Turning to `Cc1cn([C@H]2C=C[C@@H](CO)O2)c(=O)[nH]c1=O`, the “viability” value is 91.1% [at 92.2 µM]. Same read-out and setting: the figure for `CC1(C)[C@H](C(=O)O)N2C(=O)C[C@H]2S1(=O)=O` is 107%; for `CCCCOc1ccc(C(=O)Nc2ccc(F)cc2F)cc1` it is 94.9%.

Take `Nc1nc(Cl)nc2c1ncn2[C@H]1C[C@H](O)[C@@H](CO)O1`: the Potency was 187 nM (active).

In the case of `CC[C@H](C)C(=O)O[C@H]1C[C@H](O)C=C2C=C[C@H](C)[C@H](CC[C@@H](O)C[C@@H](O)CC(=O)O)[C@H]21`, the “viability” value is 97.5%. Turning to `C[C@@H](CN1CC(=O)NC(=O)C1)N1CC(=O)NC(=O)C1`, the Potency is 833 nM (active). With `Nc1cccc2c1CN(C1CCC(=O)NC1=O)C2=O` (stereo unspecified), the “viability” value is 95.3% [at 92.2 µM]. Same read-out and setting: the figure for `CCn1cc(C(=O)O)c(=O)c2cc(F)c(N3CCNC(C)C3)c(F)c21` (stereo unspecified) is 104%; for `OC(CN1CCC(Cc2ccc(F)cc2)CC1)c1ccc(Cl)cc1` (stereo unspecified) it is 103%; for `Cc1nnc(C(=O)NC(C)(C)c2nc(C(=O)NCc3ccc(F)cc3)c(O)c(=O)n2C)o1` it is 99.8%. The same measure, in the same setting: the figure for `Clc1cccc(Cl)c1NC1=NCCN1` is 99.2%; for `COc1ccccc1OCC(O)CN1CCN(CC(=O)Nc2c(C)cccc2C)CC1` (stereo unspecified) it is 100%; for `CCC1(C)CC(=O)NC1=O` (stereo unspecified) it is 92.5%.

(Values after PubChem BioAssay (NCATS).)
